TLR9-MyD88 block: TLR9-MyD88 interaction inhibition | 0.21% of 340,000 active | CHO BLA complementation TLR9-MyD88, CCF4 FRET ratio | AID 504734 | inhibition, % at 4.98 µM;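 active = inhibition above the mean over all tested compounds plus 3 SD, cut at about 21% in these data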;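 note: 0% = DMSO only wells and 100% = clavulanate BLA inhibitor control wells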
Neddyl block: blocks human cullin neddylation. TR-FRET cullin neddylation, biochemical. inhibition, % at 25 µM. 0.58% of 360,000 active. AID 651699; in the data active = inhibition above about 36%
TLR4 MyD88 comp: inhibitors of human TLR4-MyD88 binding. inhibition, % at 8.4 µM. HeLa CL3-4 TLR4/MyD88 BLA complementation, FRET ratio. AID 861. O00206+Q99836. 0.18% of 200,000 active; in the data active = inhibition above about 25%;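 note: 0% = vehicle and 100% = reference inhibitor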
NPR2 activator: GC-B (human) receptor activation; P20594; activation, % at 10 µM; HEK293-GC-B cells, CNP EC30, cGMP TR-FRET; 0% at EC30 CNP, 100% saturating CNP; AID 1920062; 0.11% of 370,000 active;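 active = activation at 10 µM reaching about 35% in either raw or pattern-adjusted values, limit read from the data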
NPR1 activator: GC-A (human) enzyme activation. P16066. activation, % at 10 µM. 0.14% of 370,000 active. HEK293 GC-A cells, cGMP TR-FRET, EC30 ANP; 0% at EC30 ANP, 100% saturating ANP. AID 1671463; in the data active = activation above about 40%
NOD2-RIPK2 inh: blocks binding of human NOD2 to RIPK2; inhibition, % at 4.98 µM; O43353; CHO BLA complementation NOD2-RIPK2, CCF4 ratio; 0.38% of 360,000 active; in the data active = inhibition above about 21%;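 note: 0% = vehicle only and 100% = reference blocker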
TLR9-MyD88 cf: confirmation of human TLR9-MyD88 binding inhibitors. shares compounds with TLR9-MyD88 block. CHO TLR9/MyD88 BLA complementation, CCF4 FRET ratio. inhibition, % at 4.98 µM. 51% of 680 active. AID 540250;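 active = mean inhibition across three repeats above about 21% taken from the earlier screen, limit read from the data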;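 note: blue over green emission ratio reports constitutive TLR9 MyD88 association via BLA complementation; 0% = DMSO vehicle wells and 100% = clavulanate BLA inhibitor wells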
Target sequence (Q9NR96 whole entry, looked up): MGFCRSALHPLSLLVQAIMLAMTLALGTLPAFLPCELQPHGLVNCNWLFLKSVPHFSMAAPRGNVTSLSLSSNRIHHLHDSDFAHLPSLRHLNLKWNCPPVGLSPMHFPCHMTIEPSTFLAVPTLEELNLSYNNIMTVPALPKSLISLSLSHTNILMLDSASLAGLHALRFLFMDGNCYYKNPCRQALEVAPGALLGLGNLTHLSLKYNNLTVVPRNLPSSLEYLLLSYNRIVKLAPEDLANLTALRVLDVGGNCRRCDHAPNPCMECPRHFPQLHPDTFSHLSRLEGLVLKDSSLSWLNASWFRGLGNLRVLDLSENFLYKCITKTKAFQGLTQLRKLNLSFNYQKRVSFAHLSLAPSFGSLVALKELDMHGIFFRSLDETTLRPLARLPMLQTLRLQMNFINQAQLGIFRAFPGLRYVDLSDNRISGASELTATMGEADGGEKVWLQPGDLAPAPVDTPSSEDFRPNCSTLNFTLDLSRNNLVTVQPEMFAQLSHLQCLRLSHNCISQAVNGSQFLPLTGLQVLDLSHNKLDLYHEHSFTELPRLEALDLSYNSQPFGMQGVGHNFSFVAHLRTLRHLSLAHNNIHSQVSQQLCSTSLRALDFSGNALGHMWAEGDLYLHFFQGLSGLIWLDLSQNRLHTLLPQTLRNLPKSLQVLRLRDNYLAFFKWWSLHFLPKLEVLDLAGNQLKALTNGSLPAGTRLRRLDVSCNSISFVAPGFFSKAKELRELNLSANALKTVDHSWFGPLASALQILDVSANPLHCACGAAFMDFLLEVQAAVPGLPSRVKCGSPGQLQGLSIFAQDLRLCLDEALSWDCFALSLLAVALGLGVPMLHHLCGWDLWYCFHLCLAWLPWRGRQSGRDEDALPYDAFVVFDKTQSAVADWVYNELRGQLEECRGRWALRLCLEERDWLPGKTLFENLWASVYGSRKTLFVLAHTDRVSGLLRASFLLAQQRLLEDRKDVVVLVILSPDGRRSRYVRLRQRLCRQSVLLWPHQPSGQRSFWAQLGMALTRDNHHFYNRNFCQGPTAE
BLA nonselective: beta-lactamase reporter inhibition, counter-screen artifact | shares compounds with TLR9-MyD88 block | CHO-BLA cells, CCF4 FRET ratio, BLA reporter | inhibition, % at 4.98 µM | 7% of 680 active | AID 540251;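 active = mean inhibition above a 50% cutoff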;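 note: counterscreen of TLR9-MyD88 hits on CMV-driven BLA in CHO-K1 cells; 0% = DMSO alone and 100% = clavulanate blocking BLA; higher means less blue over green ratio so more BLA blockade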
TLR9 CHO cytotox: CHO cell toxicity counter-screen for TLR9-MyD88 inhibitors; shares compounds with TLR9-MyD88 block; TLR9-MyD88 CHO cells cytotoxicity, luminescence; inhibition, % at 4.98 µM; 39% of 680 active; AID 588336; in the data active = inhibition above about 11%
* marks the source's active call; other numbers are inactive results; nt = no result shown. The list is not random: actives were taken first. Their share in the collection is about 1.2%.

SMILES | TLR9-MyD88 block | Neddyl block | TLR4 MyD88 comp | NPR2 activator | NPR1 activator | NOD2-RIPK2 inh | TLR9-MyD88 cf | BLA nonselective | TLR9 CHO cytotox
CS(=O)(=O)c1ccc(C(=O)OCC(=O)NCc2cccs2)cc1[N+](=O)[O-] | 21.6* | -1.7 | nt | 6.6 | 11.8 | 10.2 | 29.5* | 13.6 | 78.3*
O=C(NCC1COc2ccccc2O1)c1ccc(NC(=O)C(Cl)Cl)cc1 (configuration not stated) | nt | nt | nt | -8.0 | -2.9 | nt | nt | nt | nt
CCc1cc2c(-c3ccccc3)cc(=O)oc2cc1OC(C)C(=O)O (configuration not stated) | -8.2 | 30.3 | nt | -1.0 | 1.2 | -11.4 | nt | nt | nt
O=[N+]([O-])c1ccc(Sc2cccc[n+]2[O-])c2nonc12 | 55.4* | -6.3 | nt | 0.6 | -20.1 | 88.8* | 59.0* | 8.9 | 100.9*
CC(NC(=O)Cc1ccc(S(=O)(=O)N2CCOCC2)s1)c1ccc(Cl)cc1Cl (configuration not stated) | 1.2 | 2.6 | nt | 0.6 | -1.9 | -3.2 | nt | nt | nt
C/C(=N/Nc1ccc([N+](=O)[O-])cc1)c1ccc(C)cc1C | 21.5* | -11.5 | 17.9 | -4.1 | 3.4 | 20.9 | 19.5 | 16.2 | 0.0
O=C(Nc1ccccc1Cl)c1ccccc1CC(O)(c1ccccc1)c1ccccc1 | -5.9 | 2.0 | nt | 2.5 | -3.8 | 0.2 | nt | nt | nt
COc1ccc(S(=O)(=O)N2CCNC(=O)C2)cc1Br | 22.1* | -0.1 | 14.1 | 4.9 | -5.8 | 6.0 | -3.5 | -0.2 | 1.8
CCCC(=O)Nc1ccc2c(c1)nc(CCN1CCN(c3ccccn3)CC1)n2C | 26.8* | -0.7 | nt | 1.6 | -0.7 | -4.7 | 2.3 | 3.3 | 2.9
COc1ccc(-c2nc(SC(C)C(=O)NC3CC3)n[nH]2)cc1 (configuration not stated) | -8.1 | 11.3 | nt | 1.2 | 4.9 | 8.6 | nt | nt | nt
COc1ccc(/C=C2\COc3ccccc3C2=O)cc1OC | -15.5 | -5.3 | -5.7 | 2.0 | 8.3 | 6.1 | nt | nt | nt
C=CCNc1ncnc2c1cnn2-c1cccc(C)c1 | 11.4 | nt | 5.3 | -2.1 | 5.8 | -1.7 | nt | nt | nt
N#CCCCc1cn(-c2ccc(-c3noc4c3C(=O)N(CC(=O)N3CCOCC3)CC4)cc2)nn1 | nt | nt | nt | -4.1 | 2.3 | nt | nt | nt | nt
C=CCCCCCCCCc1nc(SCC(=O)O)n[nH]1 | 31.9* | -0.5 | nt | -6.2 | -0.3 | 1.4 | -4.8 | -0.6 | 1.2
CCOC(=O)COc1ccccc1/C=C\[N+](=O)[O-] | 33.1* | 6.4 | 22.5 | nt | nt | 86.8* | 47.1* | 5.9 | 95.7*
COC(=O)C1=C(C)Nc2c(c(=O)n(C)c(=O)n2C)C1c1ccncc1 (configuration not stated) | 6.5 | 0.8 | -6.4 | 11.2 | 0.8 | -3.9 | nt | nt | nt
CCc1ccc(/C=C2/C(=O)N(c3ccccc3)C(=S)N2CC(=O)OC)s1 | 29.0* | 5.2 | 5.3 | 10.7 | 7.1 | 2.7 | 10.3 | 32.8 | 1.5
Cc1ccc2c(c1)-c1cc(C)nn1C(c1ccc3c(c1)OCO3)N2 (configuration not stated) | -4.4 | nt | -5.6 | 2.6 | 0.6 | -7.2 | nt | nt | nt
CCOC(=O)c1c(C)nc2sc(C(=O)Nc3ccccc3)c(N)c2c1-c1ccc(OC)cc1 | 30.7* | nt | 19.0 | nt | nt | 13.9 | 19.0 | 19.4 | 14.6*
CC(COc1ccccc1C#N)CN1CCC(C(O)(c2ccccc2)c2ccccc2)CC1 (configuration not stated) | nt | nt | nt | -15.0 | -26.6 | nt | nt | nt | nt
NC(=O)C1CCN(C(=O)c2ccc3ncsc3c2)CC1 | -3.5 | 7.1 | nt | 4.4 | 4.5 | -9.4 | nt | nt | nt
CSc1ncccc1C(=O)OCC(=O)NC12CC3CC(CC(C3)C1)C2 | 0.9 | -21.3 | nt | -11.7 | -3.5 | -3.1 | nt | nt | nt
Cc1ccc(Cn2cccc2/C=C2/C(=N)N3C=CSC3=NC2=O)cc1 | 29.6* | 7.8 | 1.2 | 2.7 | 9.6 | -7.0 | 5.7 | 10.9 | 15.6*
COC(=O)[C@]12C[C@H](CC(=O)NCc3ccc(C)o3)C(=O)N(CCC3=CCCCC3)C1=C[C@H](COCc1ccccc1)O[C@@H]2C | nt | nt | nt | 3.8 | -0.8 | nt | nt | nt | nt
Cc1cc2c(cc(C(=O)OCC(=O)NC3CCCCC3)n2C)o1 | -0.4 | nt | nt | 4.1 | -0.7 | -6.3 | nt | nt | nt
SMILES | TLR9-MyD88 block | Neddyl block | TLR4 MyD88 comp | NPR2 activator | NPR1 activator | NOD2-RIPK2 inh | TLR9-MyD88 cf | BLA nonselective | TLR9 CHO cytotox
Cc1ccc(CN2CCCCC(NC(=O)c3cccc(C(F)(F)F)c3)C2=O)cc1 (configuration not stated) | nt | nt | nt | -3.0 | -0.3 | nt | nt | nt | nt
COc1cccc(C2CC(=O)Nc3c2c(=O)n(C)c(=O)n3C)c1OC (configuration not stated) | 24.1* | 1.1 | -14.9 | 0.8 | 1.3 | -8.8 | -2.3 | -2.8 | -4.6
COc1ccc(CNn2c(-c3cccs3)nc3ccccc3c2=O)cc1OC | 21.9* | 2.5 | -1.0 | -0.2 | -1.8 | -11.9 | 1.0 | 1.1 | 12.3*
O=c1c2cc([N+](=O)[O-])ccc2sn1-c1ccccc1 | 29.1* | -37.2 | nt | 12.3 | 25.3 | 6.6 | 37.1* | -0.1 | 87.1*
CCN(C[C@H]1N[C@@](CC)(C(=O)OC)[C@H]2C(=O)N(Cc3ccccc3)C(=O)[C@@H]12)C(=O)c1ccc(C(C)(C)C)cc1 | 45.3* | 9.5 | nt | 11.6 | 4.3 | 7.5 | -7.1 | -2.0 | 52.0*
O=C1C=CC(=O)N1CCCCCCCCCCN1C(=O)C=CC1=O | 42.3* | 3.3 | nt | 44.3* | 29.9 | 5.3 | 55.9* | 33.9 | 96.0*
Cc1ccc(C2CCC3(CCC(=O)N3CCOC(=O)Nc3ccc(Br)cc3)CC2)cc1 (configuration not stated) | nt | nt | nt | 5.8 | 1.9 | nt | nt | nt | nt
CCC(=O)N(C)C[C@@H]1[C@H](c2ccc(C3=CCCCC3)cc2)[C@H](CO)N1C(=O)CC | nt | nt | nt | -2.9 | 1.6 | nt | nt | nt | nt
O=C(/C=C/[C@H]1O[C@@H](n2cnc3c(NC(=O)c4ccccc4)ncnc32)[C@H](O)[C@@H]1O)NCC(c1ccccc1)c1ccccc1 | nt | 3.9 | nt | 1.7 | 3.0 | -5.0 | nt | nt | nt
COc1ccc2oc(=O)c(-c3nnc(N)s3)cc2c1 | 21.1* | 38.4 | 3.8 | -1.6 | 12.6 | 17.3 | 7.9 | 11.5 | -3.0
CC(NC(=O)OCc1ccccc1)C(=O)Oc1cc2oc(=O)cc(-c3ccccc3)c2cc1Cl (configuration not stated) | 34.0* | nt | 5.1 | -0.6 | 7.7 | 38.5* | 16.4 | 21.7 | -9.7
C=CCN1C(=O)[C@@H](CC(=O)NCCCOC)[C@]2(C(=O)OCC)CCCCC/C=C/12 | nt | nt | nt | -4.2 | -0.5 | nt | nt | nt | nt
CC(C)C[C@@H]1COc2cc(N3CCSCC3)ccc2S(=O)(=O)N1C | nt | nt | nt | -0.5 | 3.3 | nt | nt | nt | nt
Cc1c(OCc2nn[nH]n2)ccc2c3c(c(=O)oc12)CCCC3 | -0.9 | nt | 2.8 | 3.4 | 0.8 | 3.1 | nt | nt | nt
CCOC(=O)[C@@]12CCCC=C1N(CCc1ccc(Cl)cc1)C(=O)[C@H]2CC(=O)NCc1ccc(OC)c(OC)c1 | nt | nt | nt | 1.9 | 3.9 | nt | nt | nt | nt
C/C(=N/Nc1ccc([N+](=O)[O-])cc1)c1c[nH]c2ccccc12 | 37.3* | -50.5 | nt | -18.6 | -15.1 | 6.6 | 24.3* | 19.3 | 2.7
